From ChEMBL document CHEMBL1157539, “Thousands of chemical starting points for antimalarial lead identification” (Nature, 2010) come the findings set out here.

SMILES strings stand for the structures. Values joined by “and” are separate entries in the source; they are usually repeats but may differ in a detail not shown here. Equal values may be shown once.

What all share (type): functional
Experiment [1] concerns Plasmodium falciparum. The experiment in a line: GSK_TCMDC: Inhibition of Plasmodium falciparum 3D7 in whole red blood cells, using parasite LDH activity as an index of growth. Test compounds present at 2uM.
Experiment [2] relates to Plasmodium falciparum. Kind of experiment: GSK_TCMDC: Inhibition of Plasmodium falciparum Dd2 in whole red blood cells, using parasite LDH activity as an index of growth. Test compounds present at 2uM.
The subject of a further experiment is HepG2. Kind of experiment: GSK_TCMDC: Percent inhibition of human HepG2 cell line. Test compounds present at 10uM.

Take `O=C(/C=C/c1ccc(Cl)c(Cl)c1)NCCCCCN1C2CCC1CC(c1c[nH]c3ccc(O)cc13)C2` (centres undefined): the Inhibition in the experiment with Plasmodium falciparum [1] was 100% and 91%; in the experiment with Plasmodium falciparum [2], 0% and 20%; with HepG2 it was 9% and 26%.
As to `O=C(C=Cc1ccc(-c2ccccc2)cc1)NC1CCC(CN2CCC(c3c[nH]c4ccccc34)CC2)CC1` (centres undefined), the Inhibition was 100% in the experiment with Plasmodium falciparum [1]; 85% and 98% with Plasmodium falciparum [2]; 97% and 43% in the experiment with HepG2.
Regarding `COc1ccc(C=CC(=O)NC2CCC(CN3CCC(c4c[nH]c5ccccc45)CC3)CC2)cc1OC` (centres undefined), the Inhibition in the experiment with Plasmodium falciparum [1] was 100%; in the experiment with Plasmodium falciparum [2], 85% and 72%; with HepG2 it was 14% and 15%.
For the molecule `CC[C@H]1CN2CC[C@H]1C[C@H]2[C@H](O)c1cc(Cl)nc2ccc(OC)cc12`, the Inhibition is recorded as 100% in the experiment with Plasmodium falciparum [1], 92% in the experiment with Plasmodium falciparum [2] and 0% in the experiment with HepG2.
On to `CC[C@H]1CN2CC[C@@H]1C[C@H]2[C@H](O)c1cc(N2CCC(C(N)=O)CC2)nc2ccc(OC)cc12`, for which the Inhibition in the experiment with Plasmodium falciparum [1] was 99%; in the experiment on Plasmodium falciparum [2], 9%; with HepG2, 17%.
The corresponding values for `Cc1csc(-c2ccc3[nH]cc(C4=CCN(C)CC4)c3c2)n1` are 93%, 78% and 10%.
The matching figures for `CC(=O)C1(c2ccccc2)CCN(CCC2(c3ccc(Cl)c(Cl)c3)CN(C(=O)CC(C)C)CCO2)CC1` (centres undefined): 92%, 94% and 7%.
The corresponding values for `O=C(NC1CCC(CN2CCC(c3c[nH]c4ccccc34)CC2)CC1)c1ccc(-c2ccccc2[N+](=O)[O-])o1` (centres undefined) are 100%, 34% and 24%.
Regarding `CC(Cc1ccc(OCc2ccc(CCN(C)C)cc2)cc1)NCCc1cccc(Cl)c1` (centres undefined), the Inhibition is 100% in the experiment with Plasmodium falciparum [1], 78% in the experiment with Plasmodium falciparum [2] and 42% with HepG2.
The matching figures for `CC[C@H]1CN2CC[C@@H]1C[C@H]2[C@H](O)c1cc(N2CCC(c3ccccc3)CC2)nc2ccc(OC)cc12`: 99%, 98% and 45%.
As to `O=C(C=Cc1ccc(F)c(Br)c1)NC1CCC(CN2CCC(c3c[nH]c4ccccc34)CC2)CC1` (centres undefined), the Inhibition in the experiment with Plasmodium falciparum [1] is 100%; in the experiment on Plasmodium falciparum [2], 67% and 50%; with HepG2, 28% and 39%.
As for `CCCCCc1cc(O)c2c(c1)OC(C)(C)CC2C1=CCN(Cc2cccnc2)CC1.Cl.O` (centres undefined), the values for the Inhibition in the experiment on Plasmodium falciparum [1], with Plasmodium falciparum [2] and with HepG2 were 97%, 97% and 15%, respectively.
Consider `CS(=O)(=O)Nc1ccc2[nH]cc(C3CCN(CC4CCN(C(=O)/C=C/c5ccc(Cl)c(Cl)c5)CC4)CC3)c2c1`, for which the Inhibition in the experiment on Plasmodium falciparum [1] is listed as 100%; in the experiment with Plasmodium falciparum [2], 92%; in the experiment with HepG2 it was 27%.
Take `COC(=O)/C=C/c1ccc(CC(C)NCC(O)c2cccc(C(F)(F)F)c2)cc1` (centres undefined): the values for the Inhibition in the experiment on Plasmodium falciparum [1], with Plasmodium falciparum [2] and in the experiment with HepG2 were 97%, 96% and 16%, respectively.
The matching figures for `Cc1cc(NC(=O)[C@H](CC(C)C)Nc2ccc(C#N)c3ccccc23)ccc1F.O=C(O)C(F)(F)F`: 95%, 88% and 35%.
The corresponding values for `CC[C@H]1CN2CC[C@@H]1C[C@H]2[C@H](O)c1cc(N2CCC(C)CC2)nc2ccc(OC)cc12` are 99%, 98% and 16%.
For `COc1ccc(F)cc1-c1csc(N(c2ccc(F)cc2)C2CCNCC2)n1.O=C(O)C(F)(F)F`, the results for the Inhibition in the experiment with Plasmodium falciparum [1], in the experiment with Plasmodium falciparum [2] and in the experiment with HepG2 were 94%, 0% and 15%, respectively.
Take `COc1ccc2[nH]cc(C3=CCN(CC4CC4C(=O)c4ccccc4)CC3)c2n1` (centres undefined): the Inhibition is on record as 95% with Plasmodium falciparum [1], 93% with Plasmodium falciparum [2] and 22% in the experiment on HepG2.
In the case of `CC(=O)N(Cc1ccc(-c2ccc(CNCCc3ccccc3)cc2)cc1)C1CCN(Cc2ccccc2)CC1.O=C(O)C(F)(F)F`, the results for the Inhibition in the experiment with Plasmodium falciparum [1], with Plasmodium falciparum [2] and with HepG2 were 95%, 15% and 45%, respectively.
With `CC[C@H]1CN2CC[C@@H]1C[C@@H]2[C@@H](O)c1cc(-c2ccc(F)cc2)nc2ccc(OC)cc12.Cl`, the Inhibition with Plasmodium falciparum [1] came out at 98%; in the experiment with Plasmodium falciparum [2] it was 64%; with HepG2, 18%.
The corresponding values for `COc1cccc(C=CC(=O)NC2CCC(CN3CCC(c4c[nH]c5ccccc45)CC3)CC2)c1OC` (centres undefined) are 100%, 40% and 37%.
The corresponding values for `O=c1n[n+](C2CCCCC2)[n-]o1` are 91%, 82% and 0%.
The corresponding values for `CC[C@H]1CN2CC[C@H]1C[C@H]2[C@H](O)c1cc(/C=C/c2ccccc2)nc2ccc(OC)cc12` are 99%, 99% and 16%.
Consider `CC(=O)C1(c2ccccc2)CCN(CCC2(c3ccc(Cl)c(Cl)c3)CN(C(=O)c3cccc(Cl)c3)CCO2)CC1` (centres undefined), for which the Inhibition is on record as 90% in the experiment with Plasmodium falciparum [1], 61% in the experiment on Plasmodium falciparum [2] and 37% with HepG2.
The corresponding values for `O=C(NC1CCC(CN2CCC(c3c[nH]c4ccccc34)CC2)CC1)c1cc2cccc([N+](=O)[O-])c2[nH]1` (centres undefined) are 100%, 100% and 36%.
For `CCCCC/C=C/C(=O)NC1CCC(CN2CCC(c3c[nH]c4ccccc34)CC2)CC1` (centres undefined), the Inhibition came to 87% in the experiment with Plasmodium falciparum [1], 11% in the experiment with Plasmodium falciparum [2] and 19% in the experiment on HepG2.
The corresponding values for `O=C(/C=C/c1ccc2ccccc2c1)NC1CCC(CN2CCC(c3c[nH]c4ccccc34)CC2)CC1` (centres undefined) are 100%, 88% and 28%.
The corresponding values for `CCCCC1(NC(=O)[C@H](CC(C)C)Nc2ccc(C#N)c3ccccc23)CCCCC1.O=C(O)C(F)(F)F` are 96%, 47% and 37%.
The corresponding values for `CCOc1ccc2nccc([C@@H](O)[C@@H]3C[C@@H]4CCN3C[C@@H]4CC)c2c1` [ETHYLHYDROCUPREINE] are 99%, 51% and 1%.
Consider `Cl.c1ccc2c(NCCCCCCCCCNc3c4ccccc4nc4ccccc34)c3ccccc3nc2c1`, for which the values for the Inhibition in the experiment on Plasmodium falciparum [1], with Plasmodium falciparum [2] and in the experiment on HepG2 were 100%, 95% and 99%, respectively.
The matching figures for `CN1CCC(COC(=O)C(O)(c2ccccc2)c2ccccc2)C1` (centres undefined) [TRICLAZATE]: 98%, 4% and 0%.
The corresponding values for `CC[C@H]1CN2CC[C@@H]1C[C@H]2[C@H](O)c1ccnc2ccc(Cl)cc12.Cl` are 100%, 98% and 0%.
The corresponding values for `CCCCOC(C(=O)OCC1CCCN1C)(c1ccccc1)c1ccccc1` (centres undefined) are 100%, 2% and 3%.
With `CC(C)CNCc1ccc(-c2cccc(CN(C(=O)Nc3ccccc3)C3CCN(Cc4ccccc4)CC3)c2)cc1.O=C(O)C(F)(F)F`, the figures for the Inhibition in the experiment with Plasmodium falciparum [1], in the experiment with Plasmodium falciparum [2] and in the experiment on HepG2 were 100%, 95% and 48%, respectively.
The matching figures for `CC[C@H]1CN2CC[C@H]1C[C@H]2C(O)c1cc(OC)nc2ccccc12` (some centres undefined): 100%, 98% and 0%.
In the case of `COc1ccc(CCNCc2ccc3nc(N)cc(C)c3c2)cc1`, the Inhibition is 100% in the experiment with Plasmodium falciparum [1], 86% with Plasmodium falciparum [2] and 23% in the experiment on HepG2.
The matching figures for `CC(C)n1ncc2c(C(=O)Nc3ccc(C#N)c(Cl)c3)cc(C3CC3)nc21`: 93%, 15% and 20%.
The matching figures for `CN(C(=O)OCc1ccccc1)C1CCC(CCN2CCC3(CC2)C(=O)NCN3c2cccc(C(F)(F)F)c2)(c2ccccc2)CC1` (centres undefined): 80%, 72% and 19%.
The corresponding values for `c1ccc(C(OCCC2CCN(Cc3cccnc3)CC2)c2ccccc2)cc1` are 99%, 98% and 12%.
As to `CN(c1cc(NC(=O)c2ccc(F)cc2)ccn1)C1CCN(Cc2cccc(F)c2)CC1.O=C(O)C(F)(F)F`, the values for the Inhibition with Plasmodium falciparum [1], in the experiment on Plasmodium falciparum [2] and in the experiment with HepG2 were 100%, 97% and 13%, respectively.
The corresponding values for `O=C(/C=C/c1cccs1)NC1CCC(CN2CCC(c3c[nH]c4ccccc34)CC2)CC1` (centres undefined) are 82%, 29% and 33%.
Regarding `O=C(C=Cc1ccccc1C(F)(F)F)NC1CCC(CN2CCC(c3c[nH]c4ccccc34)CC2)CC1` (centres undefined), the Inhibition with Plasmodium falciparum [1] was 100%; with Plasmodium falciparum [2] it was 90% and 47%; in the experiment with HepG2, 47% and 73%.
With `O=C(C=Cc1ccccc1Br)NC1CCC(CN2CCC(c3c[nH]c4ccccc34)CC2)CC1` (centres undefined), the Inhibition in the experiment on Plasmodium falciparum [1] was 100%; in the experiment on Plasmodium falciparum [2] it was 57% and 32%; in the experiment with HepG2, 36% and 43%.
`C/C=C1\CN2CC[C@H]1C[C@H]2[C@H](O)c1ccnc2ccc(OC)cc12.O=S(=O)(O)O`: the Inhibition in the experiment with Plasmodium falciparum [1] is recorded as 99%; in the experiment with Plasmodium falciparum [2], 61%; in the experiment with HepG2 it was 0%.
Turning to `Br.CCOC(=O)c1ccc(CC(C)NCC(O)c2cccc(C(F)(F)F)c2)cc1` (centres undefined), the Inhibition amounted to 100% in the experiment with Plasmodium falciparum [1], 98% in the experiment with Plasmodium falciparum [2] and 5% with HepG2.
The corresponding values for `CC(Cc1ccc(OCc2ccccc2)cc1)NCC(O)c1cccc(Cl)c1` (centres undefined) are 99%, 99% and 50%.
The matching figures for `COC(=O)c1ccc(CC(C)NCC(O)c2cccc(I)c2)cc1` (centres undefined): 87%, 54% and 15%.
The corresponding values for `Oc1ccccc1CN1CCC(CCOC(c2ccccc2)c2ccc(Cl)cc2)CC1` (centres undefined) are 97%, 99% and 19%.
In the case of `CS(=O)(=O)Nc1ccc2c(C3CCN(CC4CCN(C(=O)/C=C/c5ccc(Cl)c(Cl)c5)CC4)CC3)c[nH]c2c1`, the Inhibition in the experiment on Plasmodium falciparum [1] is on record as 99%; in the experiment on Plasmodium falciparum [2], 70%; with HepG2, 28%.
Regarding `S=C(NCC1CCCCC1)NC1CCC(CN2CCC(c3c[nH]c4ccccc34)CC2)CC1` (centres undefined), the Inhibition in the experiment on Plasmodium falciparum [1] came to 88%; in the experiment with Plasmodium falciparum [2], 10%; in the experiment on HepG2, 29%.
The matching figures for `Br.CC[C@H]1CN2CC[C@H]1C[C@H]2[C@H](O)c1ccnc2ccc(OC)cc12`: 100%, 62% and 0%.
For `COc1ccc(CCNCc2ccc3nc(N)c(C)cc3c2)cc1.Cl`, the Inhibition is 100% in the experiment on Plasmodium falciparum [1], 15% in the experiment on Plasmodium falciparum [2] and 0% in the experiment on HepG2.
The matching figures for `CNCCCN(C)C(=O)Oc1c(Br)c(C)nc(C)c1-c1ccc(Oc2ccc(OC(F)(F)F)cc2)cc1.Cl`: 96%, 96% and 17%.
Regarding `O=C(/C=C/c1ccc(Cl)c(Cl)c1)NCCC1CCC(N2CCC(c3c[nH]c4ccc(O)cc34)CC2)CC1` (centres undefined), the Inhibition in the experiment with Plasmodium falciparum [1] is listed as 100%; in the experiment with Plasmodium falciparum [2], 3%; in the experiment on HepG2 it was 19%.
The matching figures for `O=C(CCCCCc1ccccc1)NC1CCC(CN2CCC(c3c[nH]c4ccccc34)CC2)CC1` (centres undefined): 86%, 5% and 34%.
The corresponding values for `CC(NC(C)(C)C)C(O)c1ccc(Cl)c(C(F)(F)F)c1.Cl` (centres undefined) are 97%, 97% and 0%.
The matching figures for `O=C(CCC(=O)c1ccc2c3c(cccc13)CC2)NC1CCC(CN2CCC(c3c[nH]c4ccccc34)CC2)CC1` (centres undefined): 96%, 13% and 34%.
`CC(=O)Nc1ccc(OCCN(CC(F)(F)F)c2ccc(C#N)cc2C(F)(F)F)cc1`: the figures for the Inhibition with Plasmodium falciparum [1], in the experiment on Plasmodium falciparum [2] and in the experiment on HepG2 were 81%, 83% and 0%, respectively.

By Inhibition is commonly meant the relative decrease from the control value, in per cent. Read a high Inhibition as strong suppression.
